Results from the supplement of paper PMC11732987, “Enantioselective OTUD7B fragment discovery through chemoproteomics screening and high-throughput optimisation” (Communications Chemistry, 2025).

Legend:
Experiment in all cases: log2 ratio of Biotin-Ahx-Ub-VS probe labelling (fragment/DMSO); higher = less target engagement (more negative = stronger competition), active = hit call of the paper (q ≤ 0.05, log2 ratio ≤ -1)
Details in all cases: compound concentration: 200 uM; treatment time: 3 h
USP19 = molecular target: T1, USP19 (UniProt O94966)
T1 sequence (whole entry): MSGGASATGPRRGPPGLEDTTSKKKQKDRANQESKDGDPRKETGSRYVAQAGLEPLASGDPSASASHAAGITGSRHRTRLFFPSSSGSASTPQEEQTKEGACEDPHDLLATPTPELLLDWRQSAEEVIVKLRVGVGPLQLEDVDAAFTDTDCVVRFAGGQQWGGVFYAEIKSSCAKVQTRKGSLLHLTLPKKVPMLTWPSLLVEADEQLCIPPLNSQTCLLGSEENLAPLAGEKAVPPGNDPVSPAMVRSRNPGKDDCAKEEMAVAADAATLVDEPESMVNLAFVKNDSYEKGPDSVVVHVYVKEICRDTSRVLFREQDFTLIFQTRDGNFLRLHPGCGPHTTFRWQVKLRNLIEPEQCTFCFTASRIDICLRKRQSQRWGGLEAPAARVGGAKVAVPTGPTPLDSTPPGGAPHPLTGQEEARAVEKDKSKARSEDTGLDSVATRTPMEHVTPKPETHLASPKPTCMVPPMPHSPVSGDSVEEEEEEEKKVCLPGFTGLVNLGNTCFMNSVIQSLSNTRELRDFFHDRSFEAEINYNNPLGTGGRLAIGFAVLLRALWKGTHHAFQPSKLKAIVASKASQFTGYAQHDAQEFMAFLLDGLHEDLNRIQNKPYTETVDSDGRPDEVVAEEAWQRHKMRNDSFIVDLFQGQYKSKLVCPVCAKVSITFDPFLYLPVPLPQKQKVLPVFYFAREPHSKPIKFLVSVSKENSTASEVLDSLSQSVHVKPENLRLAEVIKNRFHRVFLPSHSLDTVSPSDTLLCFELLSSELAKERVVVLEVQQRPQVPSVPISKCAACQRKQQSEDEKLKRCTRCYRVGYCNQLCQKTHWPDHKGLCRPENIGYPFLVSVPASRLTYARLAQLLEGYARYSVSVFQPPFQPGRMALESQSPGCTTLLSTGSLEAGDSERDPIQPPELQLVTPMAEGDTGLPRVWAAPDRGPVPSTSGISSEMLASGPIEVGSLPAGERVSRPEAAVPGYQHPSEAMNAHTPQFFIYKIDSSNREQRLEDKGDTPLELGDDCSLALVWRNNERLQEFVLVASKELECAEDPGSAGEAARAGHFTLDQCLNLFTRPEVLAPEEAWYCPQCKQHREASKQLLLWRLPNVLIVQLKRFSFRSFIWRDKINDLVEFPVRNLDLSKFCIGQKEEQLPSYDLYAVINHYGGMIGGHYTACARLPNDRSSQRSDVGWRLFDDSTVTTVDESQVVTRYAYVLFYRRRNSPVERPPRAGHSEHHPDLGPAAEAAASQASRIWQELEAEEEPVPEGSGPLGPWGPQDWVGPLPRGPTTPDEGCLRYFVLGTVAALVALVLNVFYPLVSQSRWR
Method in brief: (§1)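 Average log2 ratios of fragment over vehicle were obtained by unpaired t-test from global-median-normalised Spectronaut label-free quantities. Proteins with ≥2 unique peptides were included. HEK293T lysate (495 µg per sample) was treated in triplicate with fragment at 200 µM or vehicle for 3 h, then with Biotin-Ahx-Ub-VS at 0.5 µM final for 1 h, and labelled DUBs were NeutrAvidin-enriched and run by diaPASEF LC-MS/MS.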

USP22 = molecular target: T2, USP22 (UniProt Q9UPT9)
T2 sequence (whole entry): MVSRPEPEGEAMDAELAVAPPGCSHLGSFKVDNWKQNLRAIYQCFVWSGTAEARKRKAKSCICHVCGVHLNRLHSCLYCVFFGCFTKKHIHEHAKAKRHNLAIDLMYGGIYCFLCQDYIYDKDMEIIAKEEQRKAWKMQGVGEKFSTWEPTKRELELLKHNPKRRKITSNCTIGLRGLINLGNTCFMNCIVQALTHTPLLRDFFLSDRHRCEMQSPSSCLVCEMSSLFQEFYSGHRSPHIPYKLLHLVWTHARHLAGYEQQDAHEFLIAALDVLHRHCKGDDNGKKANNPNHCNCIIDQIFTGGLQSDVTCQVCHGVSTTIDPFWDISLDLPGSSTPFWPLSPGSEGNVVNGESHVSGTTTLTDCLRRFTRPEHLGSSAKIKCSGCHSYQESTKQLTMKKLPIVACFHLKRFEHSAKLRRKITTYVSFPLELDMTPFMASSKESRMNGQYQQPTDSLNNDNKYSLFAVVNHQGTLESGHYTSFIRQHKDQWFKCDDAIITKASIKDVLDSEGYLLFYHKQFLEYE
Method in brief: as §1

USP24 = USP24 (UniProt Q9UPU5)
Sequence of USP24 (Q9UPU5 whole entry): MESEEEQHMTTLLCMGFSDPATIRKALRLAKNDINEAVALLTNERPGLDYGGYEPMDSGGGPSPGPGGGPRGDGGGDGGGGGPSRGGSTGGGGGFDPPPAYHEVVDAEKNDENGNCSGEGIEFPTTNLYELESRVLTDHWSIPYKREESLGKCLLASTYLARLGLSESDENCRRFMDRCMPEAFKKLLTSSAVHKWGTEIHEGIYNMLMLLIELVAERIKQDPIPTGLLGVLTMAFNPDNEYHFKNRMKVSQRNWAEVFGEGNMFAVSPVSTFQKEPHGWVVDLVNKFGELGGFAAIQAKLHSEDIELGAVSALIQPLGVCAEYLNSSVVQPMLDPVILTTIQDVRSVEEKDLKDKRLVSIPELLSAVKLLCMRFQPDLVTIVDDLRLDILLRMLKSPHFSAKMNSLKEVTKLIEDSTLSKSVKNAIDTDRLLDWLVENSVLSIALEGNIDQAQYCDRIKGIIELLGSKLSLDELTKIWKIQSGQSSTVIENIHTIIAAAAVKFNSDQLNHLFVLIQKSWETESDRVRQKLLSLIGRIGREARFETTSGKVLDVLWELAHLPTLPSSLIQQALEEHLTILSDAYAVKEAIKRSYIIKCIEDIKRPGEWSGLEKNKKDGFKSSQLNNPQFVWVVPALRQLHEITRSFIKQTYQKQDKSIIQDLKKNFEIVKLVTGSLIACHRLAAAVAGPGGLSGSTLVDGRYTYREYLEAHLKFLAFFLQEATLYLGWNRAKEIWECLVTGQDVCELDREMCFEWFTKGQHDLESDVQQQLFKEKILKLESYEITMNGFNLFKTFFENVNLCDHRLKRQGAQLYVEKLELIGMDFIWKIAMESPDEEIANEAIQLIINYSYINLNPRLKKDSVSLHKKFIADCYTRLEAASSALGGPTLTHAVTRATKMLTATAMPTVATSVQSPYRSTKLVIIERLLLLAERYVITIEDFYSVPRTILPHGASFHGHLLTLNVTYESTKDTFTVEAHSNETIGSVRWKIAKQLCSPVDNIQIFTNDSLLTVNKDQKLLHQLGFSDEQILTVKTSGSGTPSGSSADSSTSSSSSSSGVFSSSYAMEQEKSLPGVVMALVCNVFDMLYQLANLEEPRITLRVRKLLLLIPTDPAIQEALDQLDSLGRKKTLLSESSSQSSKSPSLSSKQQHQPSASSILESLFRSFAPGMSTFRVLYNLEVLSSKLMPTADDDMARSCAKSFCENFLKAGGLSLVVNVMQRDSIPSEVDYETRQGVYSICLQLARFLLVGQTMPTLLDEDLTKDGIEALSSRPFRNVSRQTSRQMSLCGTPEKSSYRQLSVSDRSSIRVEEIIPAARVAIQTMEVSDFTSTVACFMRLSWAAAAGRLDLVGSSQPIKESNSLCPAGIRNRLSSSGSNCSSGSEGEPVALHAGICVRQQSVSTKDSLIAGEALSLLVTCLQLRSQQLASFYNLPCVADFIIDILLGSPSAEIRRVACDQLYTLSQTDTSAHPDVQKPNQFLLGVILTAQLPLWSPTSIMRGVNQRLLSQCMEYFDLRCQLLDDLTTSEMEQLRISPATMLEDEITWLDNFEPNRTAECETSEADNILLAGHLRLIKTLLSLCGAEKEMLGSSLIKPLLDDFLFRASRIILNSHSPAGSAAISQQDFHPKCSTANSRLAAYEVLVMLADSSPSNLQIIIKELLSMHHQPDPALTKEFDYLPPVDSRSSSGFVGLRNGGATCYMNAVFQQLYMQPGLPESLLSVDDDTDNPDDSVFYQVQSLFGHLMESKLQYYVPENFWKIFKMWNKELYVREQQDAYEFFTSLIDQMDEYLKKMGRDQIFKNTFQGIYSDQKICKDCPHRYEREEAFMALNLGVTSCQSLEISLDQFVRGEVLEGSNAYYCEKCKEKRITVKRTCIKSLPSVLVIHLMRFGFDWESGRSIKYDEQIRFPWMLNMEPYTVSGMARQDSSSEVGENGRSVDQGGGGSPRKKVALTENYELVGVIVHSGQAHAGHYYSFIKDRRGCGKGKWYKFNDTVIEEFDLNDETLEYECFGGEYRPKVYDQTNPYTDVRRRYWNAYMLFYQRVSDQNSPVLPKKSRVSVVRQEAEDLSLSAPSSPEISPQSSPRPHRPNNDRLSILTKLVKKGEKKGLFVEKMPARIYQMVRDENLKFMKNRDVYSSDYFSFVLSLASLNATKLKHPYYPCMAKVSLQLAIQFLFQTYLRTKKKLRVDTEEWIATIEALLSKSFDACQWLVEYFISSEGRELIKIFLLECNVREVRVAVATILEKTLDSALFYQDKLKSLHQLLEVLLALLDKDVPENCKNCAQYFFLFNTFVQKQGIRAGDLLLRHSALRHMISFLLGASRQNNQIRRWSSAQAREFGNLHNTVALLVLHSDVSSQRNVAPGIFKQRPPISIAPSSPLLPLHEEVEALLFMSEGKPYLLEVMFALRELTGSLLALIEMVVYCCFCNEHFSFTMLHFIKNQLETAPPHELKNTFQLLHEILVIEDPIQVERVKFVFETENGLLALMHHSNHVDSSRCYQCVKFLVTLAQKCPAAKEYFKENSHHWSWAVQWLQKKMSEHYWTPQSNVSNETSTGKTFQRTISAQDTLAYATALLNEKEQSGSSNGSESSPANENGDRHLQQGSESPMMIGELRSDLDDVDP
Method in brief: as §1

USP25 = molecular target: T3, USP25 (UniProt Q9UHP3)
T3 sequence (whole entry): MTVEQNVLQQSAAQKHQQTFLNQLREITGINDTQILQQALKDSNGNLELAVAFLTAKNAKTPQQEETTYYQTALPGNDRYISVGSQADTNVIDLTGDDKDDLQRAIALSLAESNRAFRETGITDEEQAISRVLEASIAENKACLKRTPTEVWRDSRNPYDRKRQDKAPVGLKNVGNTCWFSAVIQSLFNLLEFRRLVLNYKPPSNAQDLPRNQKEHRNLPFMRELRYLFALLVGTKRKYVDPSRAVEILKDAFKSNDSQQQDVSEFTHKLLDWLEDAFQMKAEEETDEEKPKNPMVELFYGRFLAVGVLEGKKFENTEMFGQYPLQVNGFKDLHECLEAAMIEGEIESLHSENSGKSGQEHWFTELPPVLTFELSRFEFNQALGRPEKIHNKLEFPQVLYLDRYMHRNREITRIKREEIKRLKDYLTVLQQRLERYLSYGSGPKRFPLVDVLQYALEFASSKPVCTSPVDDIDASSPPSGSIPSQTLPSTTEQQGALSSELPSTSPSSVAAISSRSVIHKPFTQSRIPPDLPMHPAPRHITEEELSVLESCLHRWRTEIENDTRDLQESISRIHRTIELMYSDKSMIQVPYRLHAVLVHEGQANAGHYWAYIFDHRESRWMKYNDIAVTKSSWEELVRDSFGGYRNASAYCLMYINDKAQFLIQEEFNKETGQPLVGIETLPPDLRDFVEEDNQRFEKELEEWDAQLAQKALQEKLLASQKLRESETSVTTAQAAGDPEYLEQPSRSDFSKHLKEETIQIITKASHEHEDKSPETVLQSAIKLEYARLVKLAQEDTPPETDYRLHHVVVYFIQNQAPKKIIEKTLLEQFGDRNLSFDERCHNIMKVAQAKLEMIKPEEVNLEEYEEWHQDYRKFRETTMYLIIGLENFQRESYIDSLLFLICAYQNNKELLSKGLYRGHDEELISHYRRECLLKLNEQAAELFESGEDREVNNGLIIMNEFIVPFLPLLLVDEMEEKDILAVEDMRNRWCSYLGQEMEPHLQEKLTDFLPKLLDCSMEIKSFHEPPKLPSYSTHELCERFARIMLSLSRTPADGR
Method in brief: as §1

USP28 = molecular target: T4, USP28 (UniProt Q96RU2)
T4 sequence (whole entry): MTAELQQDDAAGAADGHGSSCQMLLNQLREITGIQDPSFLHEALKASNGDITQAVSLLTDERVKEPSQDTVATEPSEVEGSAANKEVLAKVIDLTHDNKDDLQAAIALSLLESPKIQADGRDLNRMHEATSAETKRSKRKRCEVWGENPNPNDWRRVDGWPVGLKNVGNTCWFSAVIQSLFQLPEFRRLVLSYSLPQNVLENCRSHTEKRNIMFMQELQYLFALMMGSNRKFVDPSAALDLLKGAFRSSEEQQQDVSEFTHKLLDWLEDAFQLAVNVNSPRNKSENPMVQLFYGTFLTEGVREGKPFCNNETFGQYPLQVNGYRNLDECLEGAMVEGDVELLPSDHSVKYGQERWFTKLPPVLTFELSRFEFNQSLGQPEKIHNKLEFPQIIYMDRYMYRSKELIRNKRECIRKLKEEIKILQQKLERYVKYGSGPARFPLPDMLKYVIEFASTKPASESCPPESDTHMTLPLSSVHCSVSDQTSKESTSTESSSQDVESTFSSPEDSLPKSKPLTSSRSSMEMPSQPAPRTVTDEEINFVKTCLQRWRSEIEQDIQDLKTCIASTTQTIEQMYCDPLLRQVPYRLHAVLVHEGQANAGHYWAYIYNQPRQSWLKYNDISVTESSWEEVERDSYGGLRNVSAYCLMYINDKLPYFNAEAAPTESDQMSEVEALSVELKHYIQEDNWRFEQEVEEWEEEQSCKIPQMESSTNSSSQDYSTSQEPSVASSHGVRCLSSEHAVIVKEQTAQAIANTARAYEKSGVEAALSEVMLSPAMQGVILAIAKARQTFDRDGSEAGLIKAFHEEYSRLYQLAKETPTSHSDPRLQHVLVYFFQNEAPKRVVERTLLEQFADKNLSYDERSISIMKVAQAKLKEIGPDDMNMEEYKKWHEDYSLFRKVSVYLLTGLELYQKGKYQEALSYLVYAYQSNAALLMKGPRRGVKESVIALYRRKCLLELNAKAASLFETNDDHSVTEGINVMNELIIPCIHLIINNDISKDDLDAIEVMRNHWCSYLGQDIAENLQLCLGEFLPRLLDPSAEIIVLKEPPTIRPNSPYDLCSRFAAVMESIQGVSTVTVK
Method in brief: as §1

Measured: log2 ratio of Biotin-Ahx-Ub-VS probe labelling

Cl.Cn1c(CNC(=O)CCl)nc2cccnc21
inactive: USP19 -0.0671 | USP22 -0.175 | USP24 -0.218 | USP25 -0.148 | USP28 -0.316
